Screening data (PubChem BioAssay)
Shown are actives, neighbours in structure and some others; about 2.8% of the full set was active somewhere.
KDM5B inh: KDM5B demethylase inhibition | Potency, µM (highest dose often 57.7 µM), actives largely listed as inhibitors | 220,000 tested, 2.6% active | KDM5B demethylase, FDH-coupled NADH fluorescence (FDH is formaldehyde dehydrogenase) | Q9UGL1; note: potency is the fitted concentration of half-maximal effect; 0% is about no effect; nearly all actives have a fitted effect of over 70% in size
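Inhibition is measured as reduced NADH fluorescence generation from FDH coupling to formaldehyde release. Truncated KDM5BΔAP at 200 nM final acts on H3K4me3 peptide (12.5 µM in substrate mix) in pH 7.5 HEPES buffer with Tween-20, 30 min, room temperature.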
IP6K1 inhibitor: blocks human inositol hexakisphosphate kinase 1; Q92551; IP6K1 kinase, ADP-Glo luminescence, 2 h; active compounds read low; activity change, % (series mostly up to about 58 µM); 140,000 tested, 0.81% active; in the data active = activity change below about -25%; note: % is set by controls: 0 for no effect and ±100 for the full control effect
Target sequence (Q92551 whole entry, looked up): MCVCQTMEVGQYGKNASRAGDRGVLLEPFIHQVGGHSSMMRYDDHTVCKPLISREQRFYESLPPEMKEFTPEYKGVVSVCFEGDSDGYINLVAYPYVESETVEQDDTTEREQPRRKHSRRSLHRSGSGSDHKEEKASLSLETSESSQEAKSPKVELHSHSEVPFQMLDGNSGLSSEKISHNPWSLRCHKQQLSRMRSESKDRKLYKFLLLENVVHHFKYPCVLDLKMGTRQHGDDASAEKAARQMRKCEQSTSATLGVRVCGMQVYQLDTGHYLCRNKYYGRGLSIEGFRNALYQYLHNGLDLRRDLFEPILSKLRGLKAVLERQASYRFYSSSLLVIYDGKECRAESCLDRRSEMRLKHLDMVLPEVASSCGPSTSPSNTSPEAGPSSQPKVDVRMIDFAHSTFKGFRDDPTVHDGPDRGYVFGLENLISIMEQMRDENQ
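ADP-Glo luminescence measures ADP made by human IP6K1 during a 2 h RT reaction with ATP/IP6 (mix at 1.3 mM/130 uM); top library doses 57.5 and 19.1 uM final.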
SNCA expr inh: reduces expression of the alpha-synuclein gene. 140,000 tested, 0.17% active. Potency, µM (highest dose often 57.2 µM), for the others: at the highest dose activity change, negative = inhibition, hits mostly inhibitors. HEK-293 SNCA-luciferase knock-in, luminescence, 24 h;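 note: potency is the fitted concentration of half-maximal effect; plate controls were DMSO cells for no effect and cell-free wells for full effect; nearly all actives have a fitted effect of over 45% in size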
SNCA viab count: counter-screen for SNCA expression inhibitors: cell viability; HEK-293-SNCA-luc viability, GF-AFC fluorescence, 24 h; Potency, µM (doses to about 57.1 µM), without a hit: top-dose activity change, negative = cytotoxicity, most hits filed as cytotoxic; 150,000 tested, 0.12% active; AID 1671193;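 note: potency is the fitted concentration of half-maximal effect; 0% = DMSO-treated cells and -100% = medium-only wells without cells; nearly all actives have a fitted effect of over 30% in size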
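Cytotoxicity counterscreen: after 24 h compound treatment of genome-edited SNCA-luciferase HEK-293 cells, live-cell protease substrate GF-AFC read by fluorescence after 30 min; activity scaled between DMSO (0%) and medium-only (-100%), curves Hill-fitted.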
The depositor's hits bear a star; i = inactive; ? = inconclusive; / = not tested or not shown; [ ] = dose if it differs, or a comment. Unless noted, calls come from the whole dose curve; as a rule, active = well fitted curve in the direction sought with a large enough effect; inconclusive = small, poorly fitted or top-dose-only effect, or another doubt; inactive = no such curve, though single readings can be large; an effect the other way counts as inactive or inconclusive.

SMILES	KDM5B inh	IP6K1 inhibitor	SNCA expr inh	SNCA viab count
Cn1nc(C2CCNC2)c2c(C(=O)NC3CC3)cc(C3CC3)nc21 (configuration not stated)	100µM*	0	1%	9%
COc1ccc(OC)c(-c2cnc3[nH]cc(CC(=O)NCc4cccnc4)c3c2)c1	i	-16	-20%[87.6 µM]	4%[87.6 µM]
COCC(=O)Nc1ccc(-c2noc([C@@H]3CCCN3Cc3ccc(F)cc3)n2)cn1	i	7	0%[87.6 µM]	-12%[87.6 µM]
O=C(Nc1cccc(F)c1)N1CCC2(CC1)CC(N1CCOCC1)CCO2 (configuration not stated)	i	10	30%	8%
CCOc1ccccc1C(=O)NCc1nnc2cc(-c3nc(CC)no3)ccn12	28µM*	28	-26%	-7%
COCCNC(=O)[C@@H](C)C1CC[C@@]2(C)Cc3sc(CSc4ccccc4)nc3[C@@H](C)[C@@H]2[C@H]1O (some centres not stated)	i	11	-15%	-1%
Cc1cccc(-n2nc(-c3c(C)nc4scc(CC(=O)NC5CC5)n4c3=O)cc2C)c1	25µM*	13	-5%	?
CC(C)NC(=S)NNC(=O)C1(c2ccccc2)CCC1	i	/	/	/
Cn1ccc2c(C(=O)NCCC(N)=O)nc(-c3ccccc3C(F)(F)F)cc21	i	-12	10%[87.6 µM]	1%[87.6 µM]
CCCCc1nn(CC(=O)NC[C@H]2CCc3ccccc3O2)c(=O)n1CC	i	12	-5%	1%
Cc1ccc(C(=O)OCCCN(C)C)cc1	i	/	/	/
CCN(CC)S(=O)(=O)c1ccc(C)c(NS(=O)(=O)c2cccc(C(C)=O)c2)c1	i	/	/	/
O=C(C1CCCN1C(=O)C1CC1)N1CCC(c2ccccc2)CC1 (configuration not stated)	/	-2	7%[87.6 µM]	0%[87.6 µM]
COC(=O)c1ccccc1S(=O)(=O)N1CCC(C(=O)NCc2ccccn2)CC1	i	/	/	/
COc1ccc(-c2cc3nc4c(c(=O)n3[nH]2)CN(C(=O)c2ccc3[nH]ccc3c2)CC4)cc1	16µM*	0	?	3%
N#Cc1ccc(C(=O)Nc2ccc3c(N4CCCCC4)ncnc3c2)cc1	i	1	48%	-12%
COCCNC(=O)c1cc(-c2ccccc2F)cc2c1OCCN2Cc1cccnc1	32µM*	-15	-15%[87.6 µM]	?
Cc1noc(-c2cccc(F)c2)c1C(=O)NCCCc1ccccc1	i	13	-28%	-13%
COc1ccccc1CNC(=O)[C@@H]1Cc2cn(C)c3cccc(c23)[C@H](CC(C)C)N1	35µM*	-5	?	?
CC#CCn1cc2c3c(cccc31)[C@H](CC(C)C)N[C@H](C(=O)N1CCN(CCOC)CC1)C2	28µM*	0	15%	-22%
COc1ccc2[nH]c(=O)c(CCC(=O)N3CCN(CC(C)C)CC3)cc2c1	28µM*	33	-22%	4%
Cn1ncc(CN2CCc3nc(-c4ccc(F)cc4F)[nH]c3C2)c1C1CC1	25µM*	2	15%	1%
CN1CCN(C(=O)c2ccc(-c3ccc(N4CCSCC4)nc3)cc2)CC1	28µM*	-11	65%	-12%
CC(C)CNC(=O)c1cc(C2CC2)nc2onc(C3CCNC3)c12 (configuration not stated)	100µM*	-4	-7%	-2%
COc1ccc(-c2cc3nc4c(c(=O)n3[nH]2)CN(C(=O)c2cc(CN3CCOCC3)on2)CC4)cc1	8.9µM*	5	?	-5%
SMILES	KDM5B inh	IP6K1 inhibitor	SNCA expr inh	SNCA viab count
CCc1nc2c(=O)n(CC(=O)NCc3cccc(Cl)c3)nc(C)c2s1	i	9	-4%	-1%
COc1ccc(OC)c(CN2CCNc3cnc(-c4ccccc4)cc3C2)c1	32µM*	-14	?	?
COc1ccc(-c2cc(N3CCC(NC(=O)c4ccc(Br)cc4)C3)n[nH]2)cc1 (configuration not stated)	11µM*	7	-10%	-9%
CN(C)c1ccc(C(=O)N2CCN3C(=O)c4cc(-c5ccc6c(c5)OCO6)ccc4NC(=O)[C@H]3C2)cc1	35µM*	15	?	1%
CN1CCN(c2cc(=O)c3ccnc(-c4ccccc4O)c3o2)CC1	?	-15	3%[87.6 µM]	-2%[87.6 µM]
COc1ccc(/C=C/C(=O)Oc2ccc(C(C)=O)cc2)cc1	i	/	/	/
CS(=O)(=O)c1oc(-c2ccc(F)cc2)nc1S(=O)(=O)c1ccc(Cl)cc1	i	-10	9%	-6%
COc1ccc(OCC(=O)N2CCCC3(C2)Nc2cccnc2NC3=NC2CCCC2)cc1 (configuration not stated)	25µM*	17	-12%	-13%
CC(=O)Oc1c(-c2ccc(NC(=O)C3CC3)cc2)c(-c2ccc3c(c2)OCO3)nn1-c1cccc(C)c1	35µM*	-5	10%	-2%
O=C(NCc1ccc(N2CCOCC2)cc1)c1cccnc1N1CC2CC(C1)[C@H]1CCCC(=O)N1C2 (some centres not stated)	?	-1	?	12%
COCCN1CCC2(C1)CN(C)c1ccc(C(=O)Nc3ccccc3)cc12 (configuration not stated)	25µM*	-5	10µM*	-2%[87.6 µM]
CCN1CC(C(=O)N2CCN(CCOc3ccccc3)CC2)CC1=O (configuration not stated)	25µM*	-7	18%	-6%
Cc1cc(C)n(CC(=O)N[C@@H]2CN(Cc3ccccc3)C[C@H]2CN(C)C)c(=O)n1	8.9µM*	-3	15%	3%
O=C(Nc1ccc(=O)n2c1[C@@H]1C[C@@H](CN(C(=O)Nc3ccc(F)cc3)C1)C2)NC1CCCCC1	20µM*	6	-19%	-8%
CC(NC(=O)CC(C)(C(=O)O)c1ccccc1)c1ccc(Cl)c(Cl)c1 (configuration not stated)	i	/	/	/
COc1ccc(NC(C)(C)c2nnnn2-c2c(C)cccc2C)cc1OC	i	/	/	/
Cc1ccc(-c2ccc3nnc(CNC(=O)c4ccccc4F)n3n2)cc1C	28µM*	-7	48%	-5%
O=C(Nc1cccc(F)c1)c1cc2n(n1)CC(c1ccc(Br)cc1)OC2 (configuration not stated)	25µM*	5	4%	5%
COc1ccc(NC(=O)Cc2c[nH]c3ncc(-c4ccccc4C)cc23)cc1	?	-21	?	-16%[87.6 µM]
